Data: PubChem BioAssay (Tox21)
Inconclusive results are not listed. Entries that show only a call come without a potency. Calls of active or inactive are those of the source. The call rests on the fitted dose curve; in most records, active means well fitted curve in the direction sought with a large enough effect in the repeat runs; inconclusive means weak or mixed curves; inactive means no such curve, though single readings can be large; an effect the other way counts as inactive or inconclusive.

Test: qHTS RealTime-Glo MT Cell Viability Assay in HEK293 cells - 8 hour (AID 1224887); further: top concentration of the series differs between compounds; nearly all actives have a fitted effect of over 50% in size
Conditions: RealTime-Glo luminescence; series mostly up to 76.8 µM
Method in brief: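 600 cells/well were plated with the nonlytic NanoLuc/prosubstrate reagent, pre-incubated 5 h, then given 23 nL of compound in DMSO. Incubation at 37 C for 40 h, with luminescence from viable-cell-reduced substrate read repeatedly from 0 h.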
In the case of `Cc1ccccc1N1C(=O)c2cc(S(N)(=O)=O)c(Cl)cc2NC1C` (centres undefined), the Potency is reported as “inactive”. In the case of `C=CC(=C)CCCC(C)(C)OC(C)=O`, the Potency is reported as “inactive”. For `NC(=O)N(O)[C@@H]1COc2cc(OCc3ccccc3)ccc21`, the Potency was “inactive”. In the case of `O=C(OCCOCCO)c1ccccc1Nc1cccc(C(F)(F)F)c1`, the Potency is reported as “inactive”. In the case of `CN1CCN(c2c(F)cc3c(=O)c(C(=O)O)cn4c3c2OCN4C)CC1`, the activity change, negative = cytotoxicity is reported as 1.15% [at 15.8 µM] (inactive). With `OCC1CC=CCC1` (centres undefined) the Potency was “inactive”. With `CC(C)CCCCCOC(=O)CCCCC(=O)OCCCCCC(C)C` the Potency was “inactive”. For `CN1Cc2cc(C(=O)N3CCC(C4CCNCC4)CC3)ccc2N[C@@H](CC(=O)O)C1=O`, the Potency was “inactive”. For `COC(=O)c1cc(Cl)ccc1NS(=O)(=O)C(F)(F)F`, the Potency was “inactive”. For `CCOCCn1c(C2CCN(CCc3ccc(C(C)(C)C(=O)O)cc3)CC2)nc2ccccc21`, the Potency was “inactive”. With `CCc1c2c(nc3ccc(OC(=O)N4CCC(N5CCCCC5)CC4)cc13)-c1cc3c(c(=O)n1C2)COC(=O)[C@]3(O)CC` the Potency was “inactive”. In the case of `CC1CC(=O)NN=C1c1ccc(NCC(C)(C)NCC(O)COc2cc(Cl)ccc2C#N)cc1` (centres undefined), the Potency is reported as “inactive”.

Test: A CellTox Green Cytotoxicity Assay to monitor cytotoxicity in HEK293 cells - 16 hour (AID 1224888); further: nearly all actives have a fitted effect of over 35% in size
Conditions: CellTox Green fluorescence; series mostly up to 76.8 µM
Method in brief: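 HEK293 cells, 600/well, were preincubated 5 hours and then exposed to compounds at 37 C for up to 40 hours. A cell-impermeant cyanine dye staining dead-cell DNA was read by fluorescence at 0, 8, 16, 24, 32 and 40 h time points.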
In the case of `CC(CCc1ccc2c(c1)OCO2)NN` (centres undefined), the Potency is reported as “inactive”. In the case of `CO[Si](C)(OC)OC`, the Potency is reported as “inactive”. For `CCC1(C)CC(=O)NC1=O` (centres undefined), the Potency was “inactive”. In the case of `CC(=O)CC(c1ccc([N+](=O)[O-])cc1)c1c(O)c2ccccc2oc1=O` (centres undefined), the Potency is reported as “inactive”. In the case of `COc1ccc([C@@H]2Sc3ccccc3NC(=O)[C@@H]2O)cc1`, the Potency is reported as “inactive”. With `Nc1nc(Cl)nc2c1ncn2[C@@H]1O[C@H](CO)[C@@H](O)[C@@H]1F` the Potency was “inactive”. For `C=CC(C)(C)CC(=O)OC`, the Potency was “inactive”. For `O=C(O)C(Cc1cc(I)c(O)c(I)c1)c1ccccc1` (centres undefined), the Potency was “inactive”. For `CO[C@@]12[C@H](COC(N)=O)C3=C(C(=O)C(C)=C(N)C3=O)N1C[C@@H]1N[C@@H]12`, the Potency was “inactive”. For `CC1=NN(c2ccc(C(=O)O)cc2)C(=O)C1`, the Potency was “inactive”. With `CN(C)C(=O)Nc1ccc(Oc2ccc(Cl)cc2)cc1` the Potency was “inactive”. In the case of `CNC(=S)NC`, the Potency is reported as “inactive”. With `CCCCC(=O)O[C@]1(C(=O)CO)CC[C@H]2[C@@H]3CCC4=CC(=O)CC[C@]4(C)[C@H]3[C@@H](O)C[C@@]21C` the Potency was “inactive”. For `Cc1ccnc2ccccc12`, the Potency was “inactive”. With `CO[C@H]1O[C@H](CO)[C@@H](O)[C@H](O)[C@H]1O` the Potency was “inactive”. In the case of `CC(=O)Oc1ccc(C(=C2CCCCC2)c2ccc(OC(C)=O)cc2)cc1`, the Potency is reported as “inactive”. With `CCc1cccc(N(C)C(N)=Nc2cccc3ccccc23)c1` the Potency was “inactive”. For `CCCCCCCC/C=C\CCCCCCCC(=O)OC`, the Potency was “inactive”. For `ON(Cc1ccccc1)Cc1ccccc1`, the Potency was “inactive”. In the case of `CCC(C)(C)C1CCC(O)CC1` (centres undefined), the Potency is reported as “inactive”. With `c1cc[c]([Bi]([c]2ccccc2)[c]2ccccc2)cc1` the Potency was “inactive”. For `CC(C)(C)C(=O)O`, the Potency was “inactive”. With `Cc1occc1C(=O)Nc1ccc(C(=O)N2CCC(F)(F)/C(=C\C(=O)N3CCC(N4CCCCC4)CC3)c3ccccc32)cc1` the Potency was “inactive”. In the case of `Cc1ccccc1N1C(=O)c2cc(S(N)(=O)=O)c(Cl)cc2NC1C` (centres undefined), the Potency is reported as “inactive”. In the case of `C=CC(=C)CCCC(C)(C)OC(C)=O`, the Potency is reported as “inactive”. With `NC(=O)N(O)[C@@H]1COc2cc(OCc3ccccc3)ccc21` the Potency was “inactive”. For `O=C(OCCOCCO)c1ccccc1Nc1cccc(C(F)(F)F)c1`, the Potency was “inactive”. With `CN1CCN(c2c(F)cc3c(=O)c(C(=O)O)cn4c3c2OCN4C)CC1` the activity change was -3.76% [at 15.8 µM, stronger effect = higher value] (inactive). With `OCC1CC=CCC1` (centres undefined) the Potency was “inactive”. With `CC(C)CCCCCOC(=O)CCCCC(=O)OCCCCCC(C)C` the Potency was “inactive”. With `CO[C@H]1C=CO[C@@]2(C)Oc3c(C)c(O)c4c(O)c(c5c(c4c3C2=O)=NC2(CCN(CC(C)C)CC2)N=5)NC(=O)/C(C)=C\C=C/[C@H](C)[C@H](O)[C@@H](C)[C@@H](O)[C@@H](C)[C@H](OC(C)=O)[C@@H]1C` the Potency was “inactive”. For `CN1Cc2cc(C(=O)N3CCC(C4CCNCC4)CC3)ccc2N[C@@H](CC(=O)O)C1=O`, the Potency was “inactive”. For `COC(=O)c1cc(Cl)ccc1NS(=O)(=O)C(F)(F)F`, the Potency was “inactive”. With `CCc1c2c(nc3ccc(OC(=O)N4CCC(N5CCCCC5)CC4)cc13)-c1cc3c(c(=O)n1C2)COC(=O)[C@]3(O)CC` the Potency was “inactive”. In the case of `CC1CC(=O)NN=C1c1ccc(NCC(C)(C)NCC(O)COc2cc(Cl)ccc2C#N)cc1` (centres undefined), the Potency is reported as “inactive”.

Test: qHTS RealTime-Glo MT Cell Viability Assay in HepG2 cells - 0 hour (AID 1224889); further: nearly all actives have a fitted effect of over 50% in size
Conditions: RealTime-Glo luminescence; series mostly up to 76.8 µM
Method in brief: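 Cell number in HepG2 cultures estimated from NanoLuc luminescence generated by metabolic reduction of a prosubstrate by living cells. The homogeneous, nonlytic format allowed repeated reads at 0, 8, 16, 24, 32 and 40 h of compound exposure.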
For `CC(CCc1ccc2c(c1)OCO2)NN` (centres undefined), the Potency was “inactive”. For `CCC1(C)CC(=O)NC1=O` (centres undefined), the Potency was “inactive”. For `CC(=O)CC(c1ccc([N+](=O)[O-])cc1)c1c(O)c2ccccc2oc1=O` (centres undefined), the Potency was “inactive”. For `CSc1ccc(Oc2ccc(S(N)(=O)=O)cc2CN(C)C)cc1C`, the Potency was “inactive”. In the case of `COc1ccc([C@@H]2Sc3ccccc3NC(=O)[C@@H]2O)cc1`, the Potency is reported as “inactive”. In the case of `Nc1nc(Cl)nc2c1ncn2[C@@H]1O[C@H](CO)[C@@H](O)[C@@H]1F`, the Potency is reported as “inactive”. In the case of `C=CC(C)(C)CC(=O)OC`, the Potency is reported as “inactive”. In the case of `CO[C@@]12[C@H](COC(N)=O)C3=C(C(=O)C(C)=C(N)C3=O)N1C[C@@H]1N[C@@H]12`, the Potency is reported as “inactive”. In the case of `CC1=NN(c2ccc(C(=O)O)cc2)C(=O)C1`, the Potency is reported as “inactive”. For `CNC(=S)NC`, the Potency was “inactive”. For `C1COCO1`, the Potency was “inactive”. With `Cc1ccnc2ccccc12` the Potency was “inactive”. In the case of `CC(=O)Oc1ccc(C(=C2CCCCC2)c2ccc(OC(C)=O)cc2)cc1`, the Potency is reported as “inactive”. With `CCc1cccc(N(C)C(N)=Nc2cccc3ccccc23)c1` the Potency was “inactive”. With `ON(Cc1ccccc1)Cc1ccccc1` the Potency was “inactive”. For `CCC(C)(C)C1CCC(O)CC1` (centres undefined), the Potency was “inactive”. With `c1cc[c]([Bi]([c]2ccccc2)[c]2ccccc2)cc1` the Potency was “inactive”. With `CC(C)(C)C(=O)O` the Potency was “inactive”. For `NCC1CCCC(CN)C1` (centres undefined), the Potency was “inactive”. With `Cc1occc1C(=O)Nc1ccc(C(=O)N2CCC(F)(F)/C(=C\C(=O)N3CCC(N4CCCCC4)CC3)c3ccccc32)cc1` the Potency was “inactive”. With `COc1cc2c(cc1OC)-c1cc(=Nc3c(C)cc(C)cc3C)n(C)c(=O)n1CC2` the Potency was “inactive”. For `C=CC(=C)CCCC(C)(C)OC(C)=O`, the Potency was “inactive”. In the case of `NC(=O)N(O)[C@@H]1COc2cc(OCc3ccccc3)ccc21`, the Potency is reported as “inactive”. With `O=C(OCCOCCO)c1ccccc1Nc1cccc(C(F)(F)F)c1` the Potency was “inactive”. With `CN1CCN(c2c(F)cc3c(=O)c(C(=O)O)cn4c3c2OCN4C)CC1` the activity change, negative = cytotoxicity was 2.43% [at 15.8 µM] (inactive). With `CC(C)CCCCCOC(=O)CCCCC(=O)OCCCCCC(C)C` the Potency was “inactive”. With `CO[C@H]1C=CO[C@@]2(C)Oc3c(C)c(O)c4c(O)c(c5c(c4c3C2=O)=NC2(CCN(CC(C)C)CC2)N=5)NC(=O)/C(C)=C\C=C/[C@H](C)[C@H](O)[C@@H](C)[C@@H](O)[C@@H](C)[C@H](OC(C)=O)[C@@H]1C` the Potency was “inactive”. For `CN1Cc2cc(C(=O)N3CCC(C4CCNCC4)CC3)ccc2N[C@@H](CC(=O)O)C1=O`, the Potency was “inactive”. With `COC(=O)c1cc(Cl)ccc1NS(=O)(=O)C(F)(F)F` the Potency was “inactive”. For `CCOCCn1c(C2CCN(CCc3ccc(C(C)(C)C(=O)O)cc3)CC2)nc2ccccc21`, the Potency was “inactive”. With `CCc1c2c(nc3ccc(OC(=O)N4CCC(N5CCCCC5)CC4)cc13)-c1cc3c(c(=O)n1C2)COC(=O)[C@]3(O)CC` the Potency was “inactive”. With `CC1CC(=O)NN=C1c1ccc(NCC(C)(C)NCC(O)COc2cc(Cl)ccc2C#N)cc1` (centres undefined) the Potency was “inactive”.
